This is an account of results in PubChem BioAssay.

Assay [1] is described as follows: glutamate transport activators, MN-1 cells, MN-1 cell line (AID 1612).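 Note: tested at 1 µM final; 0% = mean of DMSO vehicle wells on each plate; positive means more glutamate uptake than control and negative means less.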 The following applies: MN-1 motor neuron cells, stronger effect = higher value.
A short description of assay [2]: GFP-Q80 aggregate reduction, neuronal-like cells, cell-based, NGF-treated PC12, GFPQ80 (AID 1614).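 Note: lower means fewer inclusions and 0 means no inclusions at all.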 As to conditions: PC12 NGF-treated GFP-polyQ80 inclusion reduction.
Assay [3] can be described thus: 75Q-TubH aggregate inhibition, S. cerevisiae, yeast (AID 1616). The following applies: S. cerevisiae 75Q-TubH polyglutamine aggregation suppression; stronger effect = higher value.
A short description of assay [4]: compounds altering viability of human ES cells (AID 493140; call rule not given here;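 note: cells exposed to compounds for four days before counting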). As to conditions: human embryonic stem cell survival screen; stronger effect = higher value.
The nature of assay [5]: signal quenchers or enhancers, Cy5 substrate/SSB – biochemical, NIH Clinical Collection, E. coli SSB, artefact control for HCV NS3 helicase inhibitor project (AID 743268; call rule not given here). As to conditions: Cy5-oligo bound E. coli SSB, fluorescence interference.
A short description of assay [6]: compounds distorting NS3 helicase fluorescence signal – biochemical, NIH Clinical Collection, artefact control for HCV NS3 helicase inhibitor project (AID 743272; call rule not given here;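 note: HCV NS3 helicase with a Cy5 labelled single stranded DNA probe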). The following applies: fluorescence interference counterscreen, HCV NS3 helicase assay; stronger effect = lower value.
Assay [7] in a line: Wnt pathway potentiators raising nuclear beta-catenin – imaging, WNT3A-conditioned medium, mouse C2C12, NPC library, primary screen (AID 1117326; in the data active = nuclear beta-catenin stimulation mostly above about 4.2%, no sharp cut-off; inactive = mostly below about 10%). The following applies: stronger effect = higher value.
The nature of assay [8]: P. berghei load reduction in hepatocytes – cell-based, HepG2, luciferase luminescence, HepG2 viability, primary screen (AID 624349).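 Note: 100% = mean of DMSO negative control wells on the same plate.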 As to conditions: P. berghei liver stage in HepG2, luciferase luminescence, concentration not given here; parasite load remaining: stronger effect = lower value; viability: measured here: HepG2 viability without parasites.
For assay [9], the system named is Hepatitis C virus NS3 helicase. As to the kind of experiment: blockers of NS3h binding to ssDNA – biochemical, fluorescence polarization, LOPAC1280 library, primary screen (AID 687035; in the data active = inhibition above about 37%). The following applies: Purified HCV NS3 helicase, Cy5-dT15 ssDNA binding fluorescence polarization; stronger effect = higher value; concentration not given here. A general note: In fluorescence polarisation assays a small probe gives low polarisation when free and higher when bound to something large.

Assay [10] in a line: compounds altering Cy5-DNA-NS3h complex signal – biochemical, LOPAC1280, artefact control for HCV NS3 helicase inhibitor project (AID 687037; call rule not given here). As to conditions: Cy5-DNA-NS3h complex fluorescence interference counterscreen. For orientation: A counterscreen serves to expose hits that act by an unwanted route or on another target.

“And” between values parts separate entries of the source, which are not always exact repeats. Equal values may be shown once. The source made the active and inactive calls. Cut-off read from the data, not from the text of the source, unless noted: active = parasite load remaining mostly below about 12% (no sharp cut-off); inactive = mostly above about 10%.

`NS(=O)(=O)c1cc(C(=O)O)c(NCc2ccco2)cc1Cl`: the glutamate uptake change in assay [1] is -10.7%. In assay [2], this molecule registered an inclusion score of 2. In addition, in [3], the aggregation suppression score was 0.957. The survival in [4] is 10.1 (inactive). For the same molecule, the fluorescence ratio was 0.95 (inactive) in [5] and 0.89 (inactive) in assay [6]. For the same molecule, the nuclear beta-catenin stimulation was 0.5% (inactive) in [7] (at 10 µM) and 1.3% in assay [7] (stimulation, at 2 µM).

Regarding `CC(C)NCC(O)c1ccc2ccccc2c1` (stereo not given), in assay [1], the glutamate uptake change turned out to be 6.56%. This molecule also gave an inclusion score in assay [2] of 2. The aggregation suppression score in assay [3] was found to be 0.983. In assay [4], the survival was 5.67 (inactive). For the same molecule, in assay [8], the parasite load remaining was 115% (inactive) and 166% (inactive) and 45.3% (inactive); the viability (usually a read-out of living cells in per cent, often relative to untreated cells) is 75% and 89% and 106%. The nuclear beta-catenin stimulation in assay [7] (at 10 µM) was 0.7% (inactive). For the same molecule, in assay [7] (stimulation, at 2 µM), the nuclear beta-catenin stimulation was -1.4%.

In the case of `CC(=O)N(O)CCCCCNC(=O)CCC(=O)N(O)CCCCCNC(=O)CCC(=O)N(O)CCCCCN`, in assay [1], the glutamate uptake change is -8.52%. In assay [2], this molecule had an inclusion score of 2. The same molecule had an aggregation suppression score in assay [3] of 1.05. Also, the survival in [4] was 4 (inactive). Further, the parasite load remaining in [8] was 87.4% (inactive) and 82.1% (inactive) and 111% (inactive). The viability in assay [8] was 104% and 70.2% and 87.4%. Further, the nuclear beta-catenin stimulation in assay [7] (at 10 µM) is -0.3% (inactive); in assay [7] (stimulation, at 2 µM) it was -1.8%.

With `Cc1c(N(C)CS(=O)(=O)O)c(=O)n(-c2ccccc2)n1C`, the glutamate uptake change in assay [1] is -8.12%. This molecule displayed an inclusion score in [2] of 2. Moreover, the aggregation suppression score in assay [3] amounted to 1.09. For the same molecule, the survival in assay [4] is 3.25 (inactive). Besides, in [8], the parasite load remaining was 109% (inactive) and 141% (inactive) and 63.8% (inactive); the viability is 100% and 88.3% and 95.6%. The nuclear beta-catenin stimulation in assay [7] (at 10 µM) is -0.4% (inactive). The nuclear beta-catenin stimulation in [7] (stimulation, at 2 µM) is 0.9%.

For `Nc1ccc(S(=O)(=O)Nc2ccccn2)cc1`, the glutamate uptake change in assay [1] was -8.49%. Further, the inclusion score in assay [2] was found to be 2. Further, the aggregation suppression score in [3] worked out at 1.05. The survival in assay [4] is 9.08 (inactive). The parasite load remaining in assay [8] is 73.3% (inactive) and 71.4% (inactive) and 46.1% (inactive). In [8], the viability is 93.8% and 68.3% and 99%. For the same molecule, the nuclear beta-catenin stimulation in assay [7] (at 10 µM) is -0.3% (inactive); in [7] (stimulation, at 2 µM) it was 1%.

For `O=C(O)c1ccccc1OP(=O)(O)O`, in assay [1], the glutamate uptake change is -7.63%. In addition, in assay [2], the inclusion score is 2. Besides, the aggregation suppression score in assay [3] was determined as 0.8. Also, in assay [4], the survival was 6.17 (inactive). Also, in [8], the parasite load remaining is 79.1% (inactive) and 102% (inactive); the viability is 101% and 71.6%. Besides, the nuclear beta-catenin stimulation in [7] (at 10 µM) is 0.8% (inactive). For the same molecule, the nuclear beta-catenin stimulation in assay [7] (stimulation, at 2 µM) stood at 2.9%.

Regarding `CC(C)(Oc1ccc(CCNC(=O)c2ccc(Cl)cc2)cc1)C(=O)O`, the glutamate uptake change in assay [1] was determined as 8.93%. The molecule also had an inclusion score in [2] of 2. In assay [3], this molecule showed an aggregation suppression score of 1.44. For the same molecule, in assay [4], the survival was 15.2 (inactive). Further, the inhibition (as a rule, the change of the read-out against control, counted positive when it falls) in [9] is -2% (inactive). Also, in assay [10], the fluorescence ratio (interference) is 1.1 (inactive). The nuclear beta-catenin stimulation in [7] (at 10 µM) is 6.1% (inactive); in [7] (stimulation, at 2 µM) it was 5.1%.

On to `CC[C@]12CCCN3CCc4c(n(c5ccccc45)C(=O)C1)[C@@H]32`, for which, in assay [1], the glutamate uptake change is -6.74%. Further, the inclusion score in assay [2] stood at 2. Further, the aggregation suppression score in assay [3] was 1.73. Moreover, the survival in [4] is 2 (inactive). Also, in [8], the parasite load remaining is 191% (inactive) and 75.4% (inactive); the viability was 102% and 73.8%. Besides, in assay [7] (at 10 µM), the nuclear beta-catenin stimulation was 35.1% (inactive). In addition, the nuclear beta-catenin stimulation in [7] (stimulation, at 2 µM) was 6.2%.

Regarding `CN(C)CCOC(=O)C(c1ccccc1)C1(O)CCCC1` (stereo not given), in assay [1], the glutamate uptake change was -0.32%. This molecule came in with an inclusion score in assay [2] of 2. This molecule had an aggregation suppression score in assay [3] of 1.32. Besides, in [4], the survival is 12.5 (inactive). Moreover, the parasite load remaining in assay [8] is 73.9% (inactive) and 104% (inactive) and 58% (inactive). The viability in [8] was 70.9% and 70% and 90.8%. The nuclear beta-catenin stimulation in assay [7] (at 10 µM) is 0.3% (inactive); in [7] (stimulation, at 2 µM), 1.3%.

As to `Cc1c(NC(=O)c2cccnc2)c(=O)n(-c2ccccc2)n1C`, the glutamate uptake change in [1] is -15.2%. Also, the inclusion score in assay [2] came to 2. The molecule further yielded an aggregation suppression score in assay [3] of 1.3. Further, the survival in assay [4] was 16.6 (inactive). Further, in [8], the parasite load remaining is 43.9% (inactive) and 167% (inactive) and 109% (inactive); the viability is 47% and 88.9% and 92.6%. Moreover, the nuclear beta-catenin stimulation in assay [7] (at 10 µM) is -1.7% (inactive). In addition, the nuclear beta-catenin stimulation in assay [7] (stimulation, at 2 µM) stood at 1.7%.
